{"source": "the supplement of paper PMC12494721", "note": "Structures can show the parent of a compound that is named as a salt."}
{"tested_on": "Klebsiella aerogenes DSM 30053", "assay": "growth (OD595) fold change vs plate DMSO controls (fold change (ratio)); higher = more growth", "details": "incubation time: 27 h, anaerobic, 37 °C", "summary_of_the_method": "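Each value is the mean of 2 biological replicates, and fold changes above 1.5 were set to NA. The underlying readings were taken at 595 nm from shaken anaerobic mGAM cultures in 96-well plates after 27 h at 37 °C. They were blank-subtracted, corrected for compound background using 20 µM compound solutions in water, and converted to OD with a calibration factor of 5. Growth is the fold change relative to the median of the plate DMSO controls.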"}
{"smiles": "Nc1nc(CC(=O)Nc2ccc(CCNC[C@H](O)c3ccccc3)cc2)cs1", "note": "[Mirabegron] (20 µM)", "growth": 1.13}
{"smiles": "CS(=O)(=O)OCCCCOS(C)(=O)=O", "note": "[Busulfan] (20 µM)", "growth": 0.991}
{"smiles": "CCN(CC)CCOC(=O)C(Cc1cccc2ccccc12)CC1CCCO1", "note": "(centres undefined) [Nafronyl oxalate] (20 µM)", "growth": 0.993}
{"smiles": "C[C@H]1O[C@@H](O[C@H]2[C@@H](O)C[C@H](O[C@H]3[C@@H](O)C[C@H](O[C@H]4CC[C@@]5(C)[C@H](CC[C@@H]6[C@@H]5C[C@@H](O)[C@]5(C)[C@@H](C7=CC(=O)OC7)CC[C@]65O)C4)O[C@@H]3C)O[C@@H]2C)C[C@H](O)[C@@H]1O", "note": "[Digoxin] (20 µM)", "growth": 0.995}
{"smiles": "COc1cc(N)c(Cl)cc1C(=O)NC1CCN(CCCOc2ccc(F)cc2)CC1OC", "note": "(centres undefined) [Cisapride] (20 µM)", "growth": 0.969}
{"smiles": "O=C(O[C@@H]1C[C@@H]2C[C@H]3C[C@H](C1)N2CC3=O)c1c[nH]c2ccccc12", "note": "[Dolasetron mesilate] (20 µM)", "growth": 0.986}
{"smiles": "Cc1oncc1C(=O)Nc1ccc(C(F)(F)F)cc1", "note": "[Leflunomide] (20 µM)", "growth": 1.03}
{"smiles": "CC(C)Cn1cnc2c(N)nc3ccccc3c21", "note": "[Imiquimod] (20 µM)", "growth": 1.02}
{"smiles": "Clc1ccc2c(c1)C(N1CCNCC1)=Nc1ccccc1O2", "note": "[Amoxapine] (20 µM)", "growth": 1.01}
{"smiles": "CCCCCN(C)CCC(O)(P(=O)(O)O)P(=O)(O)O", "note": "[Ibandronate sodium] (20 µM)", "growth": 0.973}
{"smiles": "CN1CCc2c(c3ccccc3n2Cc2ccccc2)C1", "note": "[Mebhydroline 1,5-naphtalenedisulfonate] (20 µM)", "growth": 1.04}
{"smiles": "C=C1/C(=C\\C=C2/CCC[C@]3(C)[C@@H]([C@H](C)/C=C/[C@@H](O)C4CC4)CC[C@@H]23)C[C@@H](O)C[C@@H]1O", "note": "[Calcipotriene] (20 µM)", "growth": 1.02}
{"smiles": "Cc1nc(=O)c2cc(CN(C)c3ccc(C(=O)N[C@@H](CCC(=O)O)C(=O)O)s3)ccc2[nH]1", "note": "[Raltitrexed] (20 µM)", "growth": 1.02}
{"smiles": "Cc1cn[nH]c1", "note": "[Fomepizole] (20 µM)", "growth": 0.971}
{"smiles": "CC[C@@H]1C(=O)OC[C@@H]1Cc1cncn1C", "note": "[Pilocarpine nitrate] (20 µM)", "growth": 0.987}
{"smiles": "C=C(CC)C(=O)c1ccc(OCC(=O)O)c(Cl)c1Cl", "note": "[Ethacrynic acid] (20 µM)", "growth": 1.01}
{"smiles": "Cc1cccc(C)c1OCC(=O)N[C@@H](Cc1ccccc1)[C@@H](O)C[C@H](Cc1ccccc1)NC(=O)[C@H](C(C)C)N1CCCNC1=O", "note": "[Lopinavir] (20 µM)", "growth": 1.19}
{"smiles": "OCCN1C[C@H](O)[C@@H](O)[C@H](O)[C@H]1CO", "note": "[Miglitol] (20 µM)", "growth": 1.02}
{"smiles": "CCOc1ccccc1OCC1CNCCO1", "note": "(centres undefined) [Viloxazine hydrochloride] (20 µM)", "growth": 0.986}
{"smiles": "CC[C@@]1(O)C(=O)OCc2c1cc1n(c2=O)Cc2cc3c(CN(C)C)c(O)ccc3nc2-1", "note": "[Topotecan] (20 µM)", "growth": 0.991}
{"smiles": "CC(C)N1CCN(c2ccc(OCC3COC(Cn4cncn4)(c4ccc(Cl)cc4Cl)O3)cc2)CC1", "note": "(centres undefined) [Terconazole] (20 µM)", "growth": 1.01}
{"smiles": "CN1CCN(c2c(F)cc3c(=O)c(C(=O)O)cn4c3c2OCN4C)CC1", "note": "[Marbofloxacin] (20 µM)", "growth": 0.139}
{"smiles": "O=C(O)c1cc(=O)[nH]c(=O)[nH]1", "note": "[Orotic acid] (20 µM)", "growth": 1.01}
{"smiles": "c1ccc2c(c1)Cc1ccccc1-2", "note": "[Fluorene] (20 µM)", "growth": 1.07}
{"smiles": "Oc1c(Br)cc(Br)c2cccnc12", "note": "[Broxyquinoline] (20 µM)", "growth": 0.951}
{"smiles": "CCC[C@@H]1C[C@@H](C(=O)N[C@@H]([C@H]2O[C@H](SC)[C@H](O)[C@@H](O)[C@H]2O)[C@H](C)Cl)N(C)C1", "note": "[Clindamycin hydrochloride] (20 µM)", "growth": 0.934}
{"smiles": "COC(=O)Nc1nc2cc(Sc3ccccc3)ccc2[nH]1", "note": "[Fenbendazole] (20 µM)", "growth": 0.98}
{"smiles": "CN(c1nccc(=O)[nH]1)C1CCN(c2nc3ccccc3n2Cc2ccc(F)cc2)CC1", "note": "[Mizolastine] (20 µM)", "growth": 1.04}
{"smiles": "CC[N+](C)(C)c1cccc(O)c1", "note": "[Edrophonium chloride] (20 µM)", "growth": 1.01}
{"smiles": "CC[C@@H]([C@H](C)O)n1ncn(-c2ccc(N3CCN(c4ccc(OC[C@@H]5CO[C@@](Cn6cncn6)(c6ccc(F)cc6F)C5)cc4)CC3)cc2)c1=O", "note": "[Posaconazole hydrate] (20 µM)", "growth": 1.02}
{"smiles": "COCC1=C(C(=O)OC(C)OC(=O)OC(C)C)N2C(=O)[C@@H](NC(=O)/C(=N\\OC)c3csc(N)n3)[C@H]2SC1", "note": "(some centres undefined) [Cefpodoxime proxetil] (20 µM)", "growth": 1.04}
{"smiles": "O=c1n(CCCN2CCN(c3cccc(Cl)c3)CC2)nc2ccccn12", "note": "[Trazodone hydrochloride] (20 µM)", "growth": 0.987}
{"smiles": "CC1=C(C(=O)O)N2C(=O)[C@@H](NC(=O)[C@H](N)c3ccccc3)[C@H]2SC1", "note": "[Cephalexin monohydrate] (20 µM)", "growth": 0.98}
{"smiles": "CCCSc1nc(N[C@@H]2C[C@H]2c2ccc(F)c(F)c2)c2nnn([C@@H]3C[C@H](OCCO)[C@@H](O)[C@H]3O)c2n1", "note": "[Ticagrelor] (20 µM)", "growth": 1.02}
{"smiles": "Cc1cc(NS(=O)(=O)c2ccc(N)cc2)nc(C)n1", "note": "[Sulfisomidine] (20 µM)", "growth": 1.04}
{"smiles": "CN1CCN(C(c2ccccc2)c2ccc(Cl)cc2)CC1", "note": "(centres undefined) [Chlorcyclizine hydrochloride] (20 µM)", "growth": 0.997}
{"smiles": "OC[C@H](O)C(O)[C@@H](O)CO", "note": "[L-Arabinitol] (50 µM)", "growth": 0.979}
{"smiles": "CC(C)COC(=O)OCN1C(=O)CN(CCN2CC(=O)N(COC(=O)OCC(C)C)C(=O)C2)CC1=O", "note": "[Sobuzoxane] (20 µM)", "growth": 1.03}
{"smiles": "CCCNC(=O)NS(=O)(=O)c1ccc(Cl)cc1", "note": "[Chlorpropamide] (20 µM)", "growth": 0.983}
